Experimental data published in ChEMBL document CHEMBL1961873, “Compounds: GSK PKIS; Assays: Nanosyn kinase panel” (2012).

Tests used:
[1] = biological target: Serine/threonine-protein kinase MARK2 (Homo sapiens) (UniProt Q7KZI7); conditions: at 1 µM
[2] = biological target: PAS domain-containing serine/threonine-protein kinase (Homo sapiens) (UniProt Q96RG2); conditions: at 0.1 µM
[3] = biological target: PAS domain-containing serine/threonine-protein kinase (Homo sapiens) (UniProt Q96RG2); conditions: at 1 µM
[4] = biological target: Phosphorylase b kinase gamma catalytic chain, skeletal muscle/heart isoform (Homo sapiens) (UniProt Q16816); conditions: at 0.1 µM
[5] = biological target: Phosphorylase b kinase gamma catalytic chain, skeletal muscle/heart isoform (Homo sapiens) (UniProt Q16816); conditions: at 1 µM
[6] = biological target: T1, Phosphorylase b kinase gamma catalytic chain, liver/testis isoform (Homo sapiens) (UniProt P15735); conditions: at 0.1 µM
T1 sequence (whole entry): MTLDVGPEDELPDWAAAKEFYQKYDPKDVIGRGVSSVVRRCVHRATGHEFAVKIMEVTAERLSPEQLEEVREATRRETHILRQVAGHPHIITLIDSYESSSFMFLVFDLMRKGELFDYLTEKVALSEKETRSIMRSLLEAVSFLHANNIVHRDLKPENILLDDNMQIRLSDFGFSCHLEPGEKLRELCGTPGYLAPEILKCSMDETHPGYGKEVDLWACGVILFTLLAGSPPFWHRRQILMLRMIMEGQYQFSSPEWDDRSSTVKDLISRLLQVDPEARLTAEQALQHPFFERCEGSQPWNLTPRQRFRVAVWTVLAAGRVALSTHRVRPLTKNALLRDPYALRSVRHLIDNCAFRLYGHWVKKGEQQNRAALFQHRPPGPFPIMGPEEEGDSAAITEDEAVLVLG

[7] = biological target: T1, Phosphorylase b kinase gamma catalytic chain, liver/testis isoform (Homo sapiens); conditions: at 1 µM
[8] = biological target: Serine/threonine-protein kinase pim-1 (Homo sapiens) (UniProt P11309); conditions: at 0.1 µM
[9] = biological target: Serine/threonine-protein kinase pim-1 (Homo sapiens) (UniProt P11309); conditions: at 1 µM
[10] = biological target: Serine/threonine-protein kinase pim-2 (Homo sapiens) (UniProt Q9P1W9); conditions: at 0.1 µM;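 further: reported value is the mean percent inhibition of PIM2, measured in the GSK PKIS kinase inhibitor set screen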
Chain of Serine/threonine-protein kinase pim-2 (Homo sapiens) (Q9P1W9 whole entry, looked up): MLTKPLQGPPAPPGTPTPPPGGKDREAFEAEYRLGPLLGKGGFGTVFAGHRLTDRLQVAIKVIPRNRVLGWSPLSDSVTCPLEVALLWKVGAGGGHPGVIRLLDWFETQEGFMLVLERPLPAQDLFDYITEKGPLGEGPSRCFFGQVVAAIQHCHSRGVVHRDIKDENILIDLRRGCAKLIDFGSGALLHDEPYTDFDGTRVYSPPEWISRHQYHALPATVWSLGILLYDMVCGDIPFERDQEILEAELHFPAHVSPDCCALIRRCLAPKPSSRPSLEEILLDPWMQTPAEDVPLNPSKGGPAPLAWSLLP

Chain of Serine/threonine-protein kinase pim-1 (Homo sapiens) (P11309 whole entry, looked up): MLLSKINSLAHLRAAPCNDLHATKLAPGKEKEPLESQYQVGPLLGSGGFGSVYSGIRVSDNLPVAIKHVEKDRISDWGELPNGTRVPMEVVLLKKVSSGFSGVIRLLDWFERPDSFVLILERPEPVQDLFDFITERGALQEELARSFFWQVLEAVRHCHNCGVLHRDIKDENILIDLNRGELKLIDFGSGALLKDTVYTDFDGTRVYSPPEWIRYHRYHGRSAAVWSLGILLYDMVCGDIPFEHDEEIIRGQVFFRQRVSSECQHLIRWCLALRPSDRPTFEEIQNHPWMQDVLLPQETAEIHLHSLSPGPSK
Chain of Serine/threonine-protein kinase MARK2 (Homo sapiens) (Q7KZI7 whole entry, the tested form may be a part): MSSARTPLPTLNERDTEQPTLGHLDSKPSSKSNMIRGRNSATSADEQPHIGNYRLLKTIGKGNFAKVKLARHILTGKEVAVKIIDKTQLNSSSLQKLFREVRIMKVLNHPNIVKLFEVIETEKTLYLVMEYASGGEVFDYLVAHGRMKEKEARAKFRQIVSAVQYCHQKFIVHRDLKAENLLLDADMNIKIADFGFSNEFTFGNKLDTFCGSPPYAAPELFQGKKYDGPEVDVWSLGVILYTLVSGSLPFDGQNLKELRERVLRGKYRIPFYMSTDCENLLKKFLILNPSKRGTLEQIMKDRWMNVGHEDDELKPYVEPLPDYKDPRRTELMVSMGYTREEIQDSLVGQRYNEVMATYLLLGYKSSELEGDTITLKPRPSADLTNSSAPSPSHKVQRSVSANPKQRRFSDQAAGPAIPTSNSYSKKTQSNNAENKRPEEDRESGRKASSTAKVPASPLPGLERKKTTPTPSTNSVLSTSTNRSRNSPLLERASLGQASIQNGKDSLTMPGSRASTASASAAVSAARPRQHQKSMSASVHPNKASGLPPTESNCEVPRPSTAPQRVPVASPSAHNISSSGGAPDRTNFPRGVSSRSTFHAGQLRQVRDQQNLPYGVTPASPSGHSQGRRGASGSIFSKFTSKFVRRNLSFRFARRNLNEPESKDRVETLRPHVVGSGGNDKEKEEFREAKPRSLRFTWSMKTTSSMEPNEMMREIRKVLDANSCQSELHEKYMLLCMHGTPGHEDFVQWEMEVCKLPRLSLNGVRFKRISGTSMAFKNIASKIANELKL
Chain of Phosphorylase b kinase gamma catalytic chain, skeletal muscle/heart isoform (Homo sapiens) (Q16816 whole entry, looked up, canonical isoform): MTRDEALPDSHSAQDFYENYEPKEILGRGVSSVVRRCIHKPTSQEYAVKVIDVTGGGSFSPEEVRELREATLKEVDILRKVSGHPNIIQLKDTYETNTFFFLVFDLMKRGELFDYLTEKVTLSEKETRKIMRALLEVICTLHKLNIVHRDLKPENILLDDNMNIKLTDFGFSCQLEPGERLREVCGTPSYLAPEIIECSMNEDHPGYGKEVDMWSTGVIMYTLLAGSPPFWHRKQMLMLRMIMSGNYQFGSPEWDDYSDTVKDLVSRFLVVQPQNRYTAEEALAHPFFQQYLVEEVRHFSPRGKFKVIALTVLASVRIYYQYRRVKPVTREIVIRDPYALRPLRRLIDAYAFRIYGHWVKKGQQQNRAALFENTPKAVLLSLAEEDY
Chain of PAS domain-containing serine/threonine-protein kinase (Homo sapiens) (Q96RG2 whole entry, the tested form may be a part, canonical isoform): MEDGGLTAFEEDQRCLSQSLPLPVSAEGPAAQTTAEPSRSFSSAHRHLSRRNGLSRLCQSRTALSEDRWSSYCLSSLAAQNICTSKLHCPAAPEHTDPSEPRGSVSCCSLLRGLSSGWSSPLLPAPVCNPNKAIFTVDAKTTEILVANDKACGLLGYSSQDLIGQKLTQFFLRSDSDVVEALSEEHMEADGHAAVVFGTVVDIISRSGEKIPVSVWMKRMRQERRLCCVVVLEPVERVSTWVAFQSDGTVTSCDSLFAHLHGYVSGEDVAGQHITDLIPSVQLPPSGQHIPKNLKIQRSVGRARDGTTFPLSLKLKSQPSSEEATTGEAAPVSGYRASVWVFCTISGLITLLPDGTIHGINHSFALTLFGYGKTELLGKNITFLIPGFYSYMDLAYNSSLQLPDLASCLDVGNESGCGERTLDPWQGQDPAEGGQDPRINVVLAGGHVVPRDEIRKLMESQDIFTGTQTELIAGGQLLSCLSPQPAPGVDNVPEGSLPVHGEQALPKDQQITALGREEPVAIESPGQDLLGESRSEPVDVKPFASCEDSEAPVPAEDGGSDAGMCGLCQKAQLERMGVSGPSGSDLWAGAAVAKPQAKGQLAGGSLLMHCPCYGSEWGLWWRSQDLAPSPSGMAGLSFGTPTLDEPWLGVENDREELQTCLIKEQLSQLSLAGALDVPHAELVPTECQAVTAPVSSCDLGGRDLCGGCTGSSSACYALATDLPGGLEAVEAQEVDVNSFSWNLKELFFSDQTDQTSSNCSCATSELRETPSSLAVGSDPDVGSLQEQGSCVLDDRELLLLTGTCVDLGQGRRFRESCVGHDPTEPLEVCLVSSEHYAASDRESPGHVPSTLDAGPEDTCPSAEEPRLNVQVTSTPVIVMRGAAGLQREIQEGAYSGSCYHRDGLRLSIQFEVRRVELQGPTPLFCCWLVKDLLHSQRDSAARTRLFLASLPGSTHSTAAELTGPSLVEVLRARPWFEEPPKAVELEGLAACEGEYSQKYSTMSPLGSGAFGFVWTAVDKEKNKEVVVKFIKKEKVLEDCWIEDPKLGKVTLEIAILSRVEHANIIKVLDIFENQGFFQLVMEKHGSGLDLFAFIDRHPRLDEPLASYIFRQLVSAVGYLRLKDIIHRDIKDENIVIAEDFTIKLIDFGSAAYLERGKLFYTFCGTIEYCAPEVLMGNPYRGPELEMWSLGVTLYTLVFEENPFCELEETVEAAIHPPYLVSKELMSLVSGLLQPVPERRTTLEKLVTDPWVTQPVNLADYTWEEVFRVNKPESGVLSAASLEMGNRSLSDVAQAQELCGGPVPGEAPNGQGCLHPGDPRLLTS

Row | Compound | inhibition [1] [%] | inhibition [2] [%] | inhibition [3] [%] | inhibition [4] [%] | inhibition [5] [%] | inhibition [6] [%] | inhibition [7] [%] | inhibition [8] [%] | inhibition [9] [%] | inhibition [10] [%]
1 | COc1cc(C=NNc2ncnc3c2cnn3Cc2ccccc2)ccc1O | 4.82 | -0.31 | 0.37 | -1.3 | 2.64 | -7.11 | -6.49 | -0.98 | 1.73 | 0.65
2 | CCn1c(-c2nonc2N)nc2c(C#CC(C)(C)O)ncc(OC[C@@H]3CCCN3)c21 | 51.9 | 0.57 | 7.61 | 1.02 | 2.21 | 1.45 | 1.65 | 1.6 | 7.63 | 1.1
3 | COc1cc2c(cc1Nc1nc(Nc3ccsc3C(N)=O)c3cc[nH]c3n1)N(C(=O)CN(C)C)CCC2 | 5.44 | 0.93 | 1.03 | 8.54 | 41.3 | -0.5 | -0.53 | 31.3 | 79.8 | 0.47
4 | COc1cccc(COc2cc(-n3cnc4ccccc43)sc2C(N)=O)c1 | -1.4 | 1.11 | 1.08 | 2.26 | 3.47 | 1.62 | 0.45 | 0.5 | 0.84 | 0.51
5 | COc1cccc(-n2ncc3c(N/N=C/c4ccncc4)ncnc32)c1 | 2.54 | 0.3 | 0.25 | 5.39 | 17.6 | 5.48 | 7.43 | 1.36 | 3.36 | 0.77
6 | Cc1cc(-c2ccco2)cc(C)c1/C=C/c1cncc(-c2nn[nH]n2)c1 | -0.28 | 1.32 | 1.25 | 3.4 | 4.41 | 1.33 | 1.22 | 0.14 | 1.06 | 0.57
7 | CCn1c(-c2nonc2N)nc2c(C#CCN)ncc(OCCCN)c21 | 10.1 | 1.4 | 16.9 | 3.15 | 5.73 | -1.7 | 4.75 | 4.76 | 36 | 3.26
8 | CCn1c(-c2nonc2N)nc2c(C#CC(C)(C)O)nc(O[C@@H](CN)c3ccccc3)cc21 | 90.5 | 0.53 | 15.9 | 1.61 | 12.3 | -3.09 | -0.93 | 4.64 | 35.2 | 2.45
9 | CCn1c(-c2nonc2N)nc2c(C#CC(C)(C)O)ncc(OCC3CCNCC3)c21 | 46.5 | 0.98 | 12.8 | 2.88 | 9.61 | 4.03 | 6.94 | 2.14 | 17.3 | -3.05
10 | NS(=O)(=O)c1ccc(-c2ccc3c(NC(=O)C4CC4)n[nH]c3c2)cc1 | 2.59 | 0.57 | -1.27 | -3.09 | 3.54 | 2.77 | 0 | 1.16 | 0.95 | -0.15
11 | NS(=O)(=O)c1ccc(N/C=C2\C(=O)Nc3ccc4ncsc4c32)cc1 | 34.6 | -0.28 | 0.4 | 15.2 | 47.6 | 7.45 | 19.8 | 1.16 | 4.82 | 0.27
12 | Fc1ccc(-c2ncn(C3CCNCC3)c2-c2ccnc(Oc3ccccc3)n2)cc1 | -1.83 | 0.55 | -1 | 3.99 | 2.25 | 1.69 | 1.14 | -1.15 | -0.11 | -3.22
13 | Nc1nonc1-c1nc2cnccc2n1C1CCCCC1 | 21.9 | 1.01 | 12.9 | -3.58 | 8.25 | -4.48 | -2.24 | 29.8 | 79.2 | 5.24
14 | NC(=O)c1sc(-n2cnc3cc(C(F)(F)F)ccc32)cc1OCc1ccccc1Br | 2.11 | 1.33 | 0.96 | 0.3 | 5.87 | 2.5 | 3.01 | 1.18 | 1.5 | -0.35
